Laboratory results published in PubChem BioAssay.
Activity calls are given as the source filed them. Unless noted, no rule for the calls is given here.

Key:
[1] = A549 cell viability effects, profiling panel, calcein-AM fluorescence, 48 h, basal (AID 1162); settings: higher = more signal; also: test concentration not given here
[2] = adipocyte viability effects, profiling panel, cell-based, 3T3-L1 adipocytes, calcein-AM fluorescence, 48 h, basal (AID 1163); settings: 3T3-L1 adipocytes viability, higher = more signal; also: test concentration not given here
[3] = HepG2 cell viability effects, profiling panel, calcein-AM fluorescence, 48 h, basal (AID 1164); settings: higher = more signal; also: test concentration not given here
[4] = MM1S cell viability effects, profiling panel, calcein-AM fluorescence, 48 h, basal (AID 1165); settings: higher = more signal;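 also: viability of MM1S multiple myeloma cells under basal unstimulated conditions; test concentration not given here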
[5] = basal RPMI8226 viability, no added stimulus, profiling panel, cell-based, calcein-AM fluorescence, 48 h, PK04 Diversity Set (AID 1166); settings: RPMI8226 myeloma viability, higher = more signal;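 also: cells grown under basal conditions without added stimulus; test concentration not given here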
[6] = basal HepG2 mitochondrial membrane potential changes, profiling panel, cell-based, JC-1 fluorescence, 24 h, 100 nL compound (AID 1167); settings: higher = more signal; also: test concentration not given here
[7] = basal 3T3-L1 adipocyte mitochondrial potential changes, profiling panel, cell-based, JC-1 fluorescence, 3T3-L1 adipocytes, 24 h, 100 nL compound (AID 1168); settings: JC-1 mitochondrial fluorescence, higher = more signal, called active from +8 up or from −8 down; also: test concentration not given here
[8] = basal RPMI8226 mitochondrial membrane potential changes, profiling panel, cell-based, JC-1 fluorescence, 24 h, 100 nL compound (AID 1169); settings: RPMI8226 myeloma, JC-1 mitochondrial potential fluorescence, higher = more signal; also: test concentration not given here
[9] = basal MM1S mitochondrial membrane potential changes, profiling panel, cell-based, JC-1 fluorescence, 24 h, 100 nL compound (AID 1170); settings: higher = more signal; also: test concentration not given here
[10] = A549 lung cancer cell viability effects, profiling panel, resazurin fluorescence, 24 h, PK04 Diversity Set (AID 1171); settings: higher = more signal, called active from +8 up or from −8 down; also: test concentration not given here
[11] = HepG2 liver cancer cell viability effects, profiling panel, resazurin fluorescence, 24 h, PK04 Diversity Set (AID 1172); settings: higher = more signal; also: test concentration not given here
[12] = basal S. cerevisiae growth modulation, no modifier, primary screen, OD600, strain BY4716, 24 h, basal condition (AID 1173); settings: OD600, 24 h, higher = more signal, called active from +8 up or from −8 down
[13] = MM1S myeloma cell viability, profiling panel, resazurin fluorescence, basal, 24 h, PK04 Diversity Set (AID 1174); settings: higher = more signal, called active from +8 up or from −8 down;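 also: MM1S multiple myeloma cell line; test concentration not given here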
[14] = molecular target: Dihydroorotate dehydrogenase (quinone), mitochondrial (Plasmodium falciparum (isolate 3D7)) (UniProt Q08210); test: PfDHODH enzyme inhibitors, primary screen, biochemical, C-terminal His tag, absorbance 600 nm (AID 1175); settings: DCIP absorbance 600 nm, higher = more signal, called active from +8 up or from −8 down;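 also: recombinant parasite enzyme with a five histidine tag at its C terminus; test concentration not given here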
Sequence of Dihydroorotate dehydrogenase (quinone), mitochondrial (Plasmodium falciparum (isolate 3D7)) (Q08210 whole entry, looked up): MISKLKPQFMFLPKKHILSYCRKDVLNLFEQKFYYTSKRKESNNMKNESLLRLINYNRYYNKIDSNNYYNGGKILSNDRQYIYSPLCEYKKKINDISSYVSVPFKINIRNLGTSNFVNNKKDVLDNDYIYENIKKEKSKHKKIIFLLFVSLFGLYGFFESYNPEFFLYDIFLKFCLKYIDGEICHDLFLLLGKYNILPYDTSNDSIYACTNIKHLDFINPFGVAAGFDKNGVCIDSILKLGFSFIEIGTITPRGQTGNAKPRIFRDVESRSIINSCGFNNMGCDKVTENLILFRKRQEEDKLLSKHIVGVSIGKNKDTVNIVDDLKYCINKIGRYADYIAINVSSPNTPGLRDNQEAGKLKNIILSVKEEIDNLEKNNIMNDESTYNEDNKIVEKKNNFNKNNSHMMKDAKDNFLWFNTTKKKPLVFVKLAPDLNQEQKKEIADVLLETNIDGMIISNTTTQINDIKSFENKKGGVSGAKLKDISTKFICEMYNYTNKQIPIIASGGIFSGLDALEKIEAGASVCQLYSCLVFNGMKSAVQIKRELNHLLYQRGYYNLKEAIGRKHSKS

[15] = P. aeruginosa biofilm formation inhibitors, primary screen, strain PAO1, LB-PBS medium, absorbance 600 nm (AID 1176); also: test concentration not given here; settings: P. aeruginosa PAO1 growth/biofilm, A600, 12 h; higher = more signal
[16] = S. cerevisiae RM11-1a growth modifiers, primary screen, strain RM11-1a, OD600, basal, 24 h (AID 1177); settings: OD600, 24 h, higher = more signal, called active from +8 up or from −8 down;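 also: cultures grown under basal conditions with no added stressor; test concentration not given here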
[17] = E. coli acrAB mutant growth effects, primary screen, E. coli filamentation inducers, strain DRC39, OD650, 24 h (AID 1178); settings: higher = more signal, called active from +8 up or from −8 down;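 also: growth measured as culture turbidity by optical density at 650 nm; test concentration not given here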
[18] = E. coli acrAB mutant growth effects, primary screen, E. coli filamentation inducers, strain DRC39, OD650, 48 h (AID 1179);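 also: screen aims at cell division blockers that make cells filament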; settings: E. coli DRC39 delta-acrAB growth, higher = more signal, called active from +8 up or from −8 down
[19] = RPMI8226 myeloma cell viability, profiling panel, resazurin fluorescence, basal, 24 h, PK04 Diversity Set (AID 1180); settings: higher = more signal;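 also: RPMI8826 multiple myeloma cell line at 5000 cells per well; test concentration not given here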
[20] = molecular target: E3 ubiquitin-protein ligase XIAP (Homo sapiens) (UniProt P98170); test: XIAP binders, primary screen, biophysical, small-molecule microarray, fluorescence 635 nm (AID 1181); settings: small-molecule microarray binding, higher = more signal;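 also: score merges 667 nm emission and signal to noise over triplicate slides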
Sequence of E3 ubiquitin-protein ligase XIAP (Homo sapiens) (P98170 whole entry, looked up): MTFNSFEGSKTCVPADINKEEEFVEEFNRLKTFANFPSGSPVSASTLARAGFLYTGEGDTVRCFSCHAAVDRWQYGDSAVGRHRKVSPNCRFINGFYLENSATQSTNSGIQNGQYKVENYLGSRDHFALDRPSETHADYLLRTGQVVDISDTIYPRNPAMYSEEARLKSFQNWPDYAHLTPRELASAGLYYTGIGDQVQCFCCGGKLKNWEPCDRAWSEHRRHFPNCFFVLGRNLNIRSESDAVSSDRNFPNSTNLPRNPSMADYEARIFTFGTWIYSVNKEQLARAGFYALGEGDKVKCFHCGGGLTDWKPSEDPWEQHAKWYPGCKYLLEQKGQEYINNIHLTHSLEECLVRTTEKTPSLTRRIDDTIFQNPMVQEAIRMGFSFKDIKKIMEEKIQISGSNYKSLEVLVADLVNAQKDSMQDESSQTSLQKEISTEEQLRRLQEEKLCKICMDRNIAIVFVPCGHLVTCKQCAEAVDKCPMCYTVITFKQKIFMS

Structure (SMILES)	z-score [1]	z-score [2]	z-score [3]	z-score [4]	z-score [5]	z-score [6]	z-score [7]	z-score [8]	z-score [9]	z-score [10]	z-score [11]	z-score [12]	z-score [13]	composite z-score [14]	z-score [15]	z-score [16]	z-score [17]	z-score [18]	z-score [19]	composite z-score [20]
CCOC(=O)CCN1C(=O)[C@H]2[C@H]3[C@H](O)[C@H](O)CC(=NOCC(C)C)[C@H]3CC[C@H]2C1=O	0.0183	0.179	-0.268	0.324	-0.75	0.364	0.295 (inactive)	-0.324	-1.03	-0.86 (inactive)	-0.823	0.265 (inactive)	-0.662 (inactive)	-1.19 (inactive)	0.246 (inactive)	0.628 (inactive)	0.692 (inactive)	0.686 (inactive)	-0.876	-0.22
CO[C@H]1COC(=O)[C@@H](C)COC(=O)[C@H](COCc2ccccc2)NC(=O)CC=C[C@H]1C	0.362	0.293	0.298	0.555	0.34	1.36	-0.213 (inactive)	0.529	2.5	0.266 (inactive)	-0.238	-1.58 (inactive)	0.671 (inactive)	0.604 (inactive)	-0.543 (inactive)	0.085 (inactive)	1.05 (inactive)	-0.997 (inactive)	0.267	0.227
CCCNC(=O)OC[C@H]1O[C@H](c2ccccc2)C=C[C@@H]1Oc1ccc(OC)cc1	-0.365	0.125	-0.138	-0.543	-0.0859	-0.362	-0.307 (inactive)	-0.215	0.0375	-0.745 (inactive)	-0.889	-1.88 (inactive)	-1.06 (inactive)	0.152 (inactive)	-0.115 (inactive)	-0.0966 (inactive)	0.507 (inactive)	0.342 (inactive)	-0.35	-0.0629
CCOC(=O)[C@H](Cc1ccccc1)NC(=O)CCC1CC(OC(=O)NCc2ccc3c(c2)OCO3)CC2(CCCC(COC(=O)NCCc3ccccc3OC)O2)O1 (stereo not given in full)	-1.24	-0.399	-0.519	-0.271	-0.502	-0.778	-0.877 (inactive)	0.444	0.00939	0.124 (inactive)	-0.23	0.911 (inactive)	-0.32 (inactive)	0.0964 (inactive)	0.426 (inactive)	0.824 (inactive)	-0.0754 (inactive)	-0.731 (inactive)	0.0481	-0.024
